Results taken from PubChem BioAssay (EPA / NIEHS).
The source holds several records for some structures; these can differ, active in one and inactive in another. Calls of active or inactive are those of the source. The calls were made as follows: active = hit-call score of the fitted dose curve at least 0.9, where 1 is the maximum; inactive = score below 0.9.

Assay: CCTE_Harrill_HTTr_Apoptosis_MCF7: CCTE's 6-hour Apoptosis Assessment for the High-Throughput Transcriptomics (HTTr) Platform, in MCF-7 cells cultured in DMEM + 10% fetal bovine serum, Harrill Lab (AID 2284011)
Text: This is a cell-based assay that evaluates apoptosis using high content imaging to evaluate activation of caspase-3/7 using the CellEvent Caspase 3/7 Green detection reagent in 384-well format.One of seven assay components measured from the CCTE_Harrill_HTTr_Apoptosis assay. This was part of a full screening experiment. This is a cell-based assay that evaluates apoptosis in MCF-7 cells cultured in DMEM + 10% fetal bovine serum. High content imaging is used to evaluate activation of caspase-3/7 using the CellEvent Caspase 3/7 Green detection reagent. Measurements are taken at 6 hours after chemical dosing in 384-well format.The assay component endpoint CCTE_Harrill_HTTr_Apoptosis_MCF7 was analyzed with bidirectional fitting relation to DMSO as the negative control and baseline of activity. Using a type of viability reporter, gain-of-signal activity can be used to evaluate activation of caspase-3/7 using the CellEvent Caspase 3/7 Green detection reagent to understand changes in apoptosis. To generalize the intended target to other relatable targets, this assay endpoint is annotated to cell cycle, where the subfamily is apoptosis.
Chemicals were tested in MCF7 cells in an eight point dilution series with a six hour exposure duration.

Row | SMILES | outcome | AC50
1 | O=c1cc(-c2ccccc2)oc2ccccc12 | inactive | 
2 | Cc1cnc(NC(=O)C2=C(O)c3ccccc3S(=O)(=O)N2C)s1 | inactive | 
3 | O=C1c2cccc(O)c2C(=O)c2c(O)cc(CO)cc21 | inactive | 
4 | Cc1cc(=O)n(-c2ccccc2)n1C | inactive | 
5 | CCCCCC/C=C\CCCCCCCC(=O)O | inactive | 
6 | Cc1cc(C)c(C)cc1C | inactive | 
7 | CCCCCCCCCCCCCCCC[n+]1ccccc1 |  | 61.4 µM (active)
8 | C1CN(SSN2CCOCC2)CCO1 | inactive | 
9 | CCCCC(CC)COC(=O)c1ccccc1O (stereo not given) | inactive | 
10 | CCCCC(CC)COC(=O)c1ccccc1 (stereo not given) | inactive | 
11 | COc1ccc(C(Cl)=C(c2ccc(OC)cc2)c2ccc(OC)cc2)cc1 | inactive | 
12 | c1ccc(-c2ccccn2)nc1 | inactive | 
13 | Cc1ccc(C(C)(C)C)cc1 | inactive | 
14 | CC(=O)OCC(=O)[C@@]12N=C(C)O[C@@H]1C[C@H]1[C@@H]3CCC4=CC(=O)C=C[C@]4(C)[C@H]3[C@@H](O)C[C@@]12C | inactive | 
15 | O=C(Nc1ccccc1)c1ccccc1O | inactive | 
16 | CCCCCCCC/C=C\CCCCCCCC(=O)O | inactive | 
17 | CC(C)(Oc1ccc(C2CC2(Cl)Cl)cc1)C(=O)O (stereo not given) | inactive | 
18 | C[C@]12C=CC(=O)C=C1CC[C@@H]1[C@@H]2[C@@H](O)C[C@@]2(C)[C@H]1CC[C@]2(O)C(=O)CO | inactive | 
19 | O=c1c2ccccc2oc2ccccc12 | inactive | 
20 | CC/C=C\C/C=C\C/C=C\CCCCCCCC(=O)O | inactive | 

Row | SMILES | outcome | AC50
21 | c1ccc2c(c1)ccc1cc3c(ccc4ccccc43)cc12 | inactive | 
22 | CC(=O)[C@H]1[C@H](C#N)C[C@H]2[C@@H]3CC=C4C[C@@H](O)CC[C@]4(C)[C@H]3CC[C@@]21C | inactive | 
23 | CN(C)c1ccc(C(=N)c2ccc(N(C)C)cc2)cc1 | inactive | 40.5 µM (active)
24 | O=c1[nH]c(=O)c2[nH]c(=O)[nH]c2[nH]1 | inactive | 
25 | c1c[nH]cn1 | inactive | 
26 | CN(C)c1ccc(N=Nc2ccccc2C(=O)O)cc1 | inactive | 
27 | COc1ccc(-c2coc3cc(O)ccc3c2=O)cc1 | inactive | 
28 | CC(=O)NS(=O)(=O)c1ccc(N)cc1 | inactive | 
29 | C=CC(=O)NC(C)(C)CS(=O)(=O)O | inactive | 
30 | O=C(Nc1cccc(C(F)(F)F)c1)c1cc(Br)cc(Br)c1O | inactive | 
31 | Cn1c([N+](=O)[O-])cnc1COC(N)=O | inactive | 
32 | O=C1CCCC1 | inactive | 
33 | C=C(C)[C@H]1CC=C(C)CC1 | inactive | 
34 | CCCCCCC(O)CO (stereo not given) | inactive | 
35 | CC(=O)OC(C)C | inactive | 
36 | CC1(C)O[C@@H]2C[C@H]3[C@@H]4C[C@H](F)C5=CC(=O)C=C[C@]5(C)[C@@]4(F)[C@@H](O)C[C@]3(C)[C@]2(C(=O)CO)O1 | inactive | 
37 | CCCCOCCOC(=O)COc1nc(Cl)c(Cl)cc1Cl | inactive | 
38 | CCC(=O)Oc1ccc(/C(CC)=C(\CC)c2ccc(OC(=O)CC)cc2)cc1 | inactive | 
39 | OC1CCCCCCCCCCC1 | inactive | 
